Measurements as given in PubChem BioAssay (EPA / NIEHS).
“And” between values parts separate entries of the source, which are not always exact repeats. Equal entries are not always repeated. Results filed as inconclusive are left out. The source made the active and inactive calls. How the source made its calls, unless noted: active means hit-call score of the fitted dose curve at least 0.9, where 1 is the maximum; inactive means score below 0.9.

Tests used:
[1] = ACEA_ER_80hr: ACEA Biosciences xCELLigence Real-Time Cell Analysis on Estrogen Receptor Agonism for Proliferation (AID 2282667; active means hit-call score of the fitted dose curve at least 0.9, where 1 is the maximum); conditions: T47D proliferation, impedance (xCELLigence), 80 h
In short: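 T-47D cells monitored by electrical impedance (xCELLigence) with compound present throughout; 80 h timepoint, positive-direction fitting versus DMSO. Eight-point 1:4 dilutions from 100 uM final, duplicate plates.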

[2] = ATG_CRE_CIS: Attagene CIS-FACTORIAL HepG2 Assay for human cAMP Responsive Element (CRE) binding protein 3 (AID 2282926); conditions: HepG2 CRE cis-reporter, Attagene multiplexed mRNA; actives raise or lower the signal
In short: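 HepG2 cells transiently transfected with cis-element-driven multiple reporter transcription units; CRE reporter mRNA measured 24 h after dosing by RT-PCR, 6-FAM labelling, HpaI digestion and capillary electrophoresis. Bidirectional fit versus DMSO baseline.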

[3] = molecular target: CCAAT/enhancer-binding protein beta (Homo sapiens) (UniProt P17676); test: ATG_C_EBP_CIS: Attagene CIS-FACTORIAL HepG2 Assay for human CCAAT/Enhancer Binding Protein (C/EBP) beta (AID 2282927); conditions: HepG2 Attagene cis-factorial transcription factor reporter; actives raise or lower the signal
In short: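 Chemical-treated HepG2 cells (24 h) bearing cis-regulated reporter constructs were processed for total RNA, then reverse transcription, PCR amplification, fluorescent primer extension and fragment analysis; gain- and loss-of-signal were fitted against DMSO.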

[4] = ATG_CMV_CIS: Attagene CIS-FACTORIAL HepG2 Assay for human CMV (Internal Marker) (AID 2282928); conditions: HepG2 CMV promoter reporter, transcription factor profiling; actives raise or lower the signal;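 further: endpoint acts as a background internal control marker rather than a target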
In short: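 After transient transfection of HepG2 with reporter transcription units driven by cis-regulatory promoters, cells receive test chemical for 24 h. Labeled reporter amplicons, digested with HpaI, are sized and quantified by capillary electrophoresis against DMSO.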

[5] = molecular target: Aryl hydrocarbon receptor (Homo sapiens) (UniProt P35869); test: ATG_Ahr_CIS: Attagene CIS-FACTORIAL HepG2 Assay for human Aryl Hydrocarbon Receptor (Ahr) (AID 2282930); conditions: HepG2 AhR cis-factorial reporter transcription; actives raise or lower the signal
In short: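 Following 24 h of chemical dosing, transfected HepG2 liver cells with cis-driven reporter units were lysed for RNA; reporter mRNA was quantified via RT-PCR and capillary electrophoresis, and responses fitted bidirectionally from DMSO.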

[6] = ATG_AP_1_CIS: Attagene CIS-FACTORIAL HepG2 Assay for human Activator Protein 1 (AP-1) (AID 2282931); conditions: HepG2 Attagene cis-factorial AP-1 reporter mRNA; actives raise or lower the signal
In short: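 Endogenous transcription-factor activity in human HepG2 liver cells is read through a cis-promoter reporter transcript, sampled 24 h after dosing. Detection uses RT-PCR with capillary electrophoresis; values come from bidirectional fitting relative to DMSO.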

[7] = ATG_AP_2_CIS: Attagene CIS-FACTORIAL HepG2 Assay for human Activator Protein 2 (AP-2) (AID 2282932); conditions: HepG2 AP-2 cis-reporter, Attagene transcription factor profiling; actives raise or lower the signal
In short: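 Bidirectional curve fitting against DMSO was applied to reporter mRNA signals from HepG2 cells 24 h after dosing. Cis-promoter reporter units, transiently transfected, were read by RT-PCR plus capillary electrophoresis.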

[8] = ATG_BRE_CIS: Attagene CIS-FACTORIAL HepG2 Assay for human Bone Morphogenetic Protein (BMP) Response Element (BRE) (AID 2282933); conditions: HepG2 BMP response element reporter, Attagene transcription factor profiling; actives raise or lower the signal
In short: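 Endogenous transcription factor activity at a BMP response element was monitored in transfected HepG2 cells 24 h after dosing. Fluorescent RT-PCR products were resolved by capillary electrophoresis, and activity was fitted in both directions versus DMSO.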

[9] = molecular target: Retinoic acid receptor alpha (Homo sapiens) (UniProt P10276); test: ATG_DR5_RAR_CIS: Attagene CIS-FACTORIAL HepG2 Assay for human Retinoic Acid Receptor Alpha (RARE), DR5 submotif (AID 2282934); conditions: HepG2 Attagene cis-factorial RARE DR5 reporter, mRNA; actives raise or lower the signal
In short: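 Transfected HepG2 reporter cells are exposed to chemicals for 24 h. Then RNA is extracted and the DR5 element reporter transcript is measured by RT-PCR and capillary electrophoresis, with bidirectional curve fitting relative to DMSO.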

Measured: AC50

Chain of Retinoic acid receptor alpha (Homo sapiens) (P10276 whole entry, looked up): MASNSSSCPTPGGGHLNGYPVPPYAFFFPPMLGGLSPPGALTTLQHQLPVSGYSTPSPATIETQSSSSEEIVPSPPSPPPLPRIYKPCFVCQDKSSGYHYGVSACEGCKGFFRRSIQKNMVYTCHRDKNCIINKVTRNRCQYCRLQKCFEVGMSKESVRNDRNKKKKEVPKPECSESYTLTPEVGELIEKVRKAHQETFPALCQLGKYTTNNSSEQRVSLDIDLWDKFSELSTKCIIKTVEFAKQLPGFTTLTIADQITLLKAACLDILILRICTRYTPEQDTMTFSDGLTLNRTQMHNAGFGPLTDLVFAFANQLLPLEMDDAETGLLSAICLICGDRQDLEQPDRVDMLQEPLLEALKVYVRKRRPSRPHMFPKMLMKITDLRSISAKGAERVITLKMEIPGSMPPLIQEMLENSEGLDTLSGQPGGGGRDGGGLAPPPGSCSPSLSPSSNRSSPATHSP
Chain of CCAAT/enhancer-binding protein beta (Homo sapiens) (P17676 whole entry, looked up, the tested form may be a part): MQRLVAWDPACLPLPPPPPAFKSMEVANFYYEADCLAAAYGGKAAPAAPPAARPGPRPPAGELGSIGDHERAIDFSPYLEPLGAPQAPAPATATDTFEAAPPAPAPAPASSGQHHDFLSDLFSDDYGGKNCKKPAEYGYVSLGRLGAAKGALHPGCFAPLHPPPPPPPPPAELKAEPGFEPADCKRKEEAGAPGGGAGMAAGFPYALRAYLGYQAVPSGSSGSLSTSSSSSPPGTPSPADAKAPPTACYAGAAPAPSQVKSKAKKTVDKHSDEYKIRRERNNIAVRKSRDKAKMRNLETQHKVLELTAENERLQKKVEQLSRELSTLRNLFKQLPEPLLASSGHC
Chain of Aryl hydrocarbon receptor (Homo sapiens) (P35869 whole entry, looked up): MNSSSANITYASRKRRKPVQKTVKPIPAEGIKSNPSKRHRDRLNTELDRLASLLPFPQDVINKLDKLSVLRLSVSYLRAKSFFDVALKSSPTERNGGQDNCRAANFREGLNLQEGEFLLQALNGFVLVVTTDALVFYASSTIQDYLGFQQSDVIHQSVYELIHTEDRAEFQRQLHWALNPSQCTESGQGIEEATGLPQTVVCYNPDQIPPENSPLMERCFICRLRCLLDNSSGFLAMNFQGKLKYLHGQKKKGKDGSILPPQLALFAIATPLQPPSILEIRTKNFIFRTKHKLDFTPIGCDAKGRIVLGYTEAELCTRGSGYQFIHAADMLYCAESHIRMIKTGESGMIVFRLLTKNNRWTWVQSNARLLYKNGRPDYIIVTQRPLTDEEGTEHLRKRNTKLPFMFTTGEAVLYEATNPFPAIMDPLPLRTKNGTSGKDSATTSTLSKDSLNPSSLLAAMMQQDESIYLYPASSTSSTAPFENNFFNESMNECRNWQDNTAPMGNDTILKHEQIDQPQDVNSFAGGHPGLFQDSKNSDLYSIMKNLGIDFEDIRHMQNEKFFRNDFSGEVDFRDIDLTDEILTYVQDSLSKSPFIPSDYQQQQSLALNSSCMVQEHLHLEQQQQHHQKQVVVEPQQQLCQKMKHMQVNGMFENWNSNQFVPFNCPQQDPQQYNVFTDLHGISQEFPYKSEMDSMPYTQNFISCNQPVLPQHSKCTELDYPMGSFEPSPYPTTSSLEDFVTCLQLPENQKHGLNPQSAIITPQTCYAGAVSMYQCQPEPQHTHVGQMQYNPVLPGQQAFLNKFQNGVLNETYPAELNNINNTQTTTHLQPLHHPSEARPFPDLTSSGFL

C(=C(c1ccccc1)c1ccccc1)c1ccccc1
inactive: [2] | [3] | [5] | [7] | [8] | [9]
active: [1] 0.647 µM | [4] 30 µM | [6] 36.7 µM

O=C(O)C(F)(F)C(F)(F)C(F)(F)C(F)(F)F
inactive: [1] | [2] | [3] | [4] | [5] | [6] | [7] | [8] | [9]

FC(F)(Br)C(F)(F)C(F)(F)C(F)(F)C(F)(F)C(F)(F)Br
inactive: [2] | [3] | [4] | [5] | [6] | [7] | [8] | [9]
active: [1] 42.7 µM

CCCCOc1ccc(N)cc1
inactive: [1] | [2] | [3] | [4] | [5] | [6] | [7] | [8] | [9]

OCC(F)(F)C(F)(F)C(F)(F)C(F)(F)C(F)(F)C(F)(F)F
inactive: [1] | [2] | [4] | [5] | [6] | [7] | [8] | [9]
active: [3] 204 µM

C=C(C)C(=O)OCC(F)(F)C(F)(F)C(F)(F)F
inactive: [1] | [2] | [3] | [4] | [5] | [6] | [7] | [8] | [9]

CC(C)(C)C(=O)CC(=O)C(F)(F)C(F)(F)C(F)(F)F
inactive: [1] | [2] | [3] | [4] | [5] | [6] | [7] | [8] | [9]

CC(=O)Nc1ccc(N=Nc2cc(C)ccc2O)cc1
active: [5] 17.7 µM
inactive: [1] | [2] | [3] | [4] | [6] | [7] | [8] | [9]

CC/C=C\CCOC(=O)c1ccccc1
inactive: [1] | [2] | [3] | [4] | [5] | [6] | [7] | [8] | [9]

FC(F)(F)C(F)(F)C(F)(F)C(F)(F)C(F)(F)C(F)(F)CCS
inactive: [1] | [2] | [3] | [4] | [5] | [6] | [7] | [8] | [9]

Cc1ccc(S(=O)(=O)NCl)cc1
active: [5] 66.9 µM and 61.9 µM
inactive: [1] | [2] | [3] | [4] | [6] | [7] | [8]

CCO[Si](CCC(F)(F)C(F)(F)C(F)(F)C(F)(F)C(F)(F)C(F)(F)F)(OCC)OCC
inactive: [1] | [2] | [3] | [4] | [5] | [6] | [7] | [8] | [9]
